FLuc counter: counter-screen for miR-21 project: firefly luciferase inhibitors or activators; 360,000 compounds, 6.9% hits; AID 588342; Potency, µM (titrated, usually from 57.5 µM), for inactives: at the highest dose activity change, negative = inhibition, most hits filed as inhibitors; P08659; purified FLuc, Km substrates, luminescence inhibition;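 further: plate controls were vehicle for no effect and reference inhibitor for full effect; nearly all actives have a fitted effect of over 55% in size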
Target sequence (P08659 whole entry, looked up): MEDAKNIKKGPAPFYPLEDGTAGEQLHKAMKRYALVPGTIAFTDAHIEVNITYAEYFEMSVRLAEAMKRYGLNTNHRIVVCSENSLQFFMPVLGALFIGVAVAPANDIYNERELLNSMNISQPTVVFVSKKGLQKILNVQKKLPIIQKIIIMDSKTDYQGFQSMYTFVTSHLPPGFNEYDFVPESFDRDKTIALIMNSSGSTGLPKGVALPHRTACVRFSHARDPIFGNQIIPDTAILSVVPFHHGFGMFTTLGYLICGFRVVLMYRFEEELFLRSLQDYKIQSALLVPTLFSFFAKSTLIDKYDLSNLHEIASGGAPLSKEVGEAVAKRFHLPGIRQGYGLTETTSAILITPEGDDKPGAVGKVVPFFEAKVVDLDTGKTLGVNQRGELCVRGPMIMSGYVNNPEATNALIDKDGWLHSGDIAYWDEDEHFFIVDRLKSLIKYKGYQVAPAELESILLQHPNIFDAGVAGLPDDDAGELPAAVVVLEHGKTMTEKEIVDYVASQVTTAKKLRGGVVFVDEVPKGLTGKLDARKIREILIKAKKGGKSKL
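Purified P. pyralis luciferase (10nM final) with 10uM D-luciferin and 10uM ATP (Km levels) in 50mM Tris acetate pH 7.5, 10mM Mg acetate, 0.01% Tween-20, 0.05% BSA; qHTS 6-point titration, ~60 µM downward; luminescence read.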
NPC1 prom act: activators of NPC1 promoter. 320,000 compounds, 2.4% hits. AID 485313. Huh7 NPC1 promoter luciferase reporter, 24 h. Potency, µM (titrated, usually from 9.22 µM), for the others: at the highest dose activation, most hits filed as activators; further: % of control where 0% means no effect; nearly all actives have a fitted effect of over 60% in size
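Huh7 reporter cells (NPC1 promoter driving luciferase) are dosed with compound for 24 h at 37 °C, 5% CO2; luciferase detection reagent is then added and luminescence measured after 10 min at ambient temperature.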
Rab9 promoter act: activators of Rab9 promoter; Huh7 Rab9 promoter-luciferase reporter, luminescence, 24 h; Potency, µM (highest dose often 9.22 µM), inactives show at the top dose activation, negative = inhibition, usual class: activators; 320,000 compounds, 2.8% hits; AID 485297; further: % of control where 0% means no effect; nearly all actives have a fitted effect of over 60% in size
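Huh7 reporter line, Rab9 promoter upstream of luciferase. Compound exposure 24 h at 37 °C in reduced-serum medium with 10% FBS. Read-out: luminescence.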
Luc counter: Kinase-Glo luciferase inhibition (counter-screen). Q27757. Kinase-Glo luciferase, ATP luminescence, 8 min. Potency, µM (series often up to 38.3 µM), for the others: at the highest dose activity change, negative = inhibition, usual class: inhibitors. 200,000 compounds, 0.28% hits; further: on the % scale 0 is the no-effect control and ±100 the full control effect; nearly all actives have a fitted effect of over 60% in size
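Inhibition of Kinase-Glo luciferase light generation was assessed at 10 uM ATP in pH 7.2 imidazole buffer, with luminescence measured after eight minutes at ambient temperature.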
SMN2 splice up: SMN2 splice variant enhancement | HEK293 SMN2-luciferase splicing reporter, luminescence, 30-36 h | AID 1458 | 210,000 compounds, 2.8% hits | Potency, µM (highest dose often 46.1 µM), for the others: top-dose activity change, positive = activation, usual class: activators; further: % of control where 0% means no effect; nearly all actives have a fitted effect of over 55% in size
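HEK293 cells carry an SMN2 minigene-luciferase reporter in which exon 7 inclusion puts luciferase in frame. Cells were seeded at 2000 cells/well, attached for 10-12 hours, then exposed to compounds for 30-36 hours at 37C before ONE-Glo luminescence.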
* hit, by the source's call; ? = inconclusive; . = not tested or not shown; [ ] = dose if it differs, or a comment. Shown are actives, neighbours in structure and some others; about 7.3% of the full set was active somewhere. The call rests on the fitted dose curve; in most records, active means well fitted curve in the direction sought with a large enough effect; inconclusive means small, poorly fitted or top-dose-only effect, or another doubt; inactive means no such curve, though single readings can be large; an effect the other way counts as inactive or inconclusive. Potency means the concentration at half of the fitted maximal effect.

SMILES	FLuc counter	NPC1 prom act	Rab9 promoter act	Luc counter	SMN2 splice up
C/C(=N\NC(=O)c1ccccc1F)c1cccc(NC(=O)c2ccc(C)cc2)c1	2.39µM*	?	?	.	.
CCCCOc1ccc(C(=O)O)cc1	0.3%	0.0%	8.2%	-0.7%	5.6%
COC(=O)c1cc(OC)c(OC)c(OC)c1NC(=O)c1cc(=O)n(C)c(=O)n1C	-6.5%	.	.	.	1.4%
CCc1ccc(C(=O)CSc2nc(-c3ccccc3)nc3c2CCCC3)cc1	7.0%	.	.	.	11.4%
CCC(=O)c1ccc(OCC(=O)OCC(=O)c2cc(C)n(CC3CCCO3)c2C)cc1 (stereo not given)	-24.9%	3.8%	-4.4%	.	.
CCOC(=O)CNc1c(-c2ccc(O)cc2)nc2ccc(Cl)cn12	15.1µM*	20.2%	28.8%	-8.1%	38.0%
N#C/C(=C\c1ccccc1)C(=O)Nc1nncs1	19µM*	-2.1%	9.4%	.	.
COc1ccc(-c2csc(NC(=O)c3cccc(N4C(=O)CCC4=O)c3)n2)cc1C	10.7µM*	1.4%	0.1%	.	.
Cc1ccc(C(=O)Nc2cccc(C(=O)N/N=C/c3ccc(F)cc3)c2)cc1	2.39µM*	2.24µM*	1.41µM*	.	.
CCN(CC)c1ccc(C(=O)NNC(=O)c2cccn2C)cc1	?	?	3.55µM*	.	.
Cc1cccc2nc(COc3ccc4ccccc4c3Br)cn12	2.39µM*	3.55µM*	3.16µM*	.	.
O=C(NCCc1ccccc1)/C(=N\O)c1ccccc1	15.1µM*	3.16µM*	3.98µM*	-6.6%	?
O=C(NC(=S)Nc1ccc(N2CCOCC2)c(Cl)c1)c1cccs1	19µM*	?	?	5.4%	-9.3%
O=C(O)c1ccc2nc(-c3ccccc3)sc2c1	2.39µM*	-27.2%	-28.2%	-9.0%	0.1µM*
Cc1cc(OCc2cc(C(=O)N3CCCCCC3)no2)cc(C)c1Cl	13.5µM*	2.82µM*	2.51µM*	.	.
Nc1ccc2nc(-c3ccc(N)c(Cl)c3)[nH]c2c1	6.01µM*	?	2.82µM*	-21.5%	?
COc1ccc(NC(=O)Nc2ccc(C)cc2OC(F)F)cc1OC	-1.5%	-4.5%	-1.0%	3.2%	-43.7%
Cc1cccc(NC(=O)c2sc3cccc(Cl)c3c2Cl)c1	?	.	.	.	7.7%
C=CCn1c(SCC(=O)Nc2ccc(-c3nc4ccc(C)cc4s3)cc2)nnc1-c1ccncc1	?	?	?	3.0%	7.08µM*
O=C(Nc1ccc2nn(-c3ccccc3)nc2c1)c1ccc(-c2cccc(Cl)c2)o1	-16.3%	.	.	.	20.7%
O=C(N/N=C/c1cn(-c2ccccc2)nc1-c1cc2ccccc2o1)c1c[nH]c2ccccc12	1.9µM*	1.78µM*	1.41µM*	-1.4%	3.98µM*
O=C(N/N=C/c1cn(-c2ccccc2)nc1-c1cc2ccccc2o1)c1ccccc1Br	15.1µM*	3.16µM*	?	6.2%	4.47µM*
CN(C)/C=N/C(=S)Nc1ccc(Br)cc1F	19µM*	?	3.98µM*	-11.8%	28.5%
O=C(O)c1cccc([N+](=O)[O-])c1C(=O)Nc1nc2ccccc2s1	-19.9%	1.1%	2.5%	-0.9%	14.1%
NC(=[SH+])N=N/C=C1/C=CC=CN1.O=S(=O)(O)O.[Fe]	.	.	.	0.5%[7.66 µM]	1.4%[9.22 µM]
SMILES	FLuc counter	NPC1 prom act	Rab9 promoter act	Luc counter	SMN2 splice up
COc1ccc(CCNC(=O)C(=O)NCC(c2ccco2)S(=O)(=O)c2ccc(C)cc2)cc1 (stereo not given)	-0.7%	.	.	.	.
CCCC[C@]12Cc3cc(C#N)ccc3C(O1)c1c(cc(C)n(Cc3ccccc3)c1=O)O2	4.8%[11.5 µM]	-7.9%[1.84 µM]	-5.4%[1.84 µM]	.	.
COc1ccc(-c2nc(-c3cccs3)c(-c3cccs3)[nH]2)cc1O	16.9µM*	1.2%	-2.4%	0.0%	27.4%
CN1c2ccsc2C(O)=C(C(=O)Nc2ccccc2)S1(=O)=O	15.1µM*	-0.2%	2.8%	3.9%	18.3%
CCc1ccc(NC(=O)CC2C(=O)N(c3ccc(Cl)cc3)C(=O)N2C2CCCC2)cc1 (stereo not given)	-1.5%	.	.	.	.
COc1cc2ccccc2cc1C(=O)Nc1ccc(O)cc1	1.07µM*	1.41µM*	2µM*	.	.
CCCC(=O)Nc1ccc(NC(=O)c2ccccn2)cn1	13.5µM*	2.24µM*	2.82µM*	.	.
Cc1cc(-c2nc3ncccc3o2)ccc1N	16.9µM*	?	?	-24.6%	11.2µM*
COc1ccc(Nc2ncnc3c2c(-c2ccccc2)cn3-c2ccc(C)c(Cl)c2)cc1OC	0.1%	.	.	.	.
CC(=O)c1cc2c(cc1N/C(=N/S(=O)(=O)c1ccc(Cl)cc1)c1ccc(F)cc1)OCO2	-14.6%	.	.	.	.
Cc1ccc(C(=O)CSc2cnc3ccccc3n2)cc1C	7.57µM*	-3.3%	-0.7%	0.8%	-72.6%
Cc1oc2c(c1C(=O)Nc1ccc(OC(F)(F)F)cc1)C1=NCCN1C=N2	-2.4%	.	.	.	.
CC(=O)Nc1ccc(-c2cn3cc(C)ccc3n2)cc1	1.9µM*	3.16µM*	1µM*	22.5%	4.47µM*
O=C(ONC1=NCCCCC1)c1ccc([N+](=O)[O-])cc1	-3.2%	-3.7%	0.9%	4.4%	-48.9%
CCc1cccc(Nc2ncnc3onc(-c4ccc(F)cc4)c23)c1	1.4%	.	.	.	.
O=C(CSc1ccccc1)Nc1ccc(-c2nc3ccccc3[nH]2)cc1	?	2.24µM*	3.16µM*	-0.4%	8.91µM*
Cc1ccc(-c2cc(C(=O)N3CCN(c4ccccc4O)CC3)c3ccccc3n2)cc1	2.39µM*	?	?	.	.
CCCOc1cccc(C(=O)Nc2cccc(NC(=O)c3ccco3)c2)c1	16.9µM*	-3.4%	-5.6%	-0.1%	7.7%
CC1CCc2sc(C(=O)NCC3CCCO3)cc2C1 (stereo not given)	10.7µM*	2.82µM*	3.98µM*	.	.
CC(=O)c1sc(NC(=O)C(C)(C)C)nc1C	-2.0%	-2.4%	1.2%	-1.4%	-7.7%
O=c1c2c3c(sc2nc2n1CCCC2)CCC3	-0.4%	1.9%	6.5%	1.5%	12.7%
C/C(O)=C\c1nc2ccccc2oc1=O	2.4%	-3.6%	14.1%	-7.2%	0.5%
Cc1nc(NC(=O)c2ccccc2)sc1-c1csc(Nc2ccc(Cl)cc2Cl)n1	9.53µM*	0.0%	-0.6%	-6.9%	4.3%
CCn1c2ccccc2c2cc(/C=N/NC(=O)c3cccc(C)c3)ccc21	-1.9%	-29.7%	-6.0%	4.1%	-66.4%
COc1ccc(OC)c(/C=C/C(=O)c2ccc(Cl)cc2)c1	10.7µM*	-2.1%	-5.1%	-0.8%	-32.3%
SMILES	FLuc counter	NPC1 prom act	Rab9 promoter act	Luc counter	SMN2 splice up
Cc1ccc(-c2csc(=Nc3ccccc3)n2Cc2ccc3c(c2)OCO3)cc1	-44.0%	.	.	.	?
COc1ccc(-n2c(C)cc(C(=O)CN3C(=O)NC4(CCCc5sccc54)C3=O)c2C)cc1 (stereo not given)	1.4%	-1.7%	0.4%	-5.6%	-33.0%
CCC(=O)Nc1ccc2oc(-c3cccc(C)c3)nc2c1	0.536µM*	0.112µM*	0.282µM*	-11.2%	0.501µM*
CCc1ccc(OC(=O)/C=C/c2ccco2)cc1	0.849µM*	16.3%	12.1%	.	.
COc1cc(/C=C2/C(=N)N3C(SC)=NSC3=NC2=O)ccc1OC(=O)c1ccco1	26.9µM*	?	?	.	.
CCn1cc(/C=N/NC(=O)c2ccc3c(c2)OCO3)c(C)n1	?	5.2%	-3.0%	-5.5%	?

Source: PubChem BioAssay
